Bioassay records deposited in PubChem by National Center for Advancing Translational Sciences (NCATS).
KB-3-1 tox = KB-3-1 parental cell cytotoxicity; KB-3-1 viability, CellTiter-Glo ATP luminescence, 72 h; Potency, µM (series often up to 46.1 µM), most hits filed as cytotoxic; hit rate 1.4% among 400,000; AID 1347075; also: nearly all actives have a fitted effect of over 60% in size
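Parental KB-3-1 adenocarcinoma cells in phenol-red-free DMEM with 10% FBS were pin-treated with compounds at several concentrations, incubated 72 h at 37 °C, and viability read by CellTiter-Glo luminescence; concentration-effect curves were fitted after normalization.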
KB-V1 cytotox = KB-V1 MDR subline cytotoxicity. KB-V1 MDR cells viability, CellTiter-Glo, 72 h. hit rate 3.4% among 400,000. Potency, µM (series often up to 46.1 µM), usual class: cytotoxic; also: nearly all actives have a fitted effect of over 60% in size
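Drug-selected KB-V1 cells, grown in DMEM lacking phenol red with 10% FBS, receive compound titrations; after three days at 37 degrees C, surviving cell ATP is quantified by CellTiter-Glo luminescence and responses normalized and curve-fitted.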
HT1080 IDH1KD tx = HT-1080 IDH1 knockdown cell toxicity (counter line); HT-1080 IDH1 knockdown viability, ATP luminescence, 48 h; AID 686971; hit rate 2% among 360,000; Potency, µM (series often up to 46.1 µM), for inactives: at the top dose activity, negative = toxicity, most hits filed as cytotoxic;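 also: 0% = DMSO wells and -100% = cell-free medium wells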
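Cytotoxicity counter-line: IDH1KD HT-1080, 48 h, CellTiter-Glo. Curves classed by r2, magnitude and activity.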
DT40 TDP1 no CPT = qHTS for Inhibitors of human tyrosyl-DNA phosphodiesterase 1 (TDP1): qHTS in cells in absence of CPT; AID 686978, 2013; Potency, µM (highest dose often 46.2 µM), inactives show at the highest dose activity change, negative = growth inhibition, actives largely listed as inhibitors; DT40 Tdp1-/- hTDP1 cells, no CPT, ATP luminescence, 48 h; hit rate 15% among 420,000; also: nearly all actives have a fitted effect of over 55% in size
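Compound effects on proliferation are scored in DT40 Tdp1-/-;hTDP1 cells in the absence of CPT. ATP levels (CellTiter-Glo luminescence) are recorded after a ≥48 hr, 37 °C incubation.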
HT1080-NT tox = kills 2HG-producing HT-1080-NT fibrosarcoma cells | Potency, µM (top dose mostly 46.1 µM), for the others: at the highest dose activity, negative = less viability, actives largely listed as cytotoxic | AID 686970 | hit rate 1.6% among 360,000 | HT-1080-NT fibrosarcoma viability, CellTiter-Glo ATP luminescence, 48 h;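 also: NT is the 2HG producing partner of a matched IDH1 knockdown line; 0% = DMSO-treated cells and -100% = media-only wells without cells; nearly all actives have a fitted effect of over 55% in size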
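Viability of the 2HG-overproducing fibrosarcoma line after 48 hours of compound exposure at 37 degrees C was determined by luminescence with CellTiter-Glo, and concentration-effect curves were then fitted and categorized.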
TDP1 cell CPT = growth inhibition of DT40 Tdp1-/-;hTDP1 cells with camptothecin (screen for TDP1 inhibitors); chicken DT40 Tdp1-/-;hTDP1 cells + 20 nM CPT, ATP luminescence, 48 h; Potency, µM (titrated, usually from 46.2 µM), inactives show at the top dose activity change, negative = growth inhibition, actives largely listed as inhibitors; hit rate 12% among 420,000; also: nearly all actives have a fitted effect of over 55% in size
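Chicken DT40 Tdp1-/- cells stably complemented with human TDP1 were seeded at 400 cells/well in medium containing 20 nM camptothecin, exposed to pin-transferred compounds, and grown at 37 °C for at least 48 hr. Viability was read as ATP luminescence.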
* hit, by the source's call; i = inactive; u = inconclusive; x = no result given; [ ] = remark or other dose. In the library only some 19% were active in any assay of this set; here they are far more common. Calls follow the shape of the dose curve; as a rule, active = well fitted curve in the direction sought with a large enough effect; inconclusive = small, poorly fitted or top-dose-only effect, or another doubt; inactive = no such curve, though single readings can be large; an effect the other way counts as inactive or inconclusive. Unless noted, % is scaled to controls: 0 for no effect and ±100 for the full control effect; potency is read from the fitted curve at half-maximal effect.

SMILES | KB-3-1 tox | KB-V1 cytotox | HT1080 IDH1KD tx | DT40 TDP1 no CPT | HT1080-NT tox | TDP1 cell CPT
COc1ccc(CCNC(=O)CCn2c(=O)c3ccccc3n(Cc3ccccc3F)c2=O)cc1OC | i | i | x | 12µM* | x | 15µM*
C=CCn1c(-c2cccc(Cl)c2)n[nH]c1=S | i | i | 4% | -18% | 16% | 6%
CCOc1ccc(Cl)cc1-c1cc(C(=O)NCc2ccccc2OC)[nH]n1 | i | i | -4% | 18µM* | -10% | u
CC(C)c1nc2ccc(C(=O)Nc3ccccc3F)cc2o1 | u | i | x | 5.8µM* | x | 7.3µM*
Cc1cc(C(=O)N2CCCC(N3CCN(c4ccc(F)cc4)CC3)C2)c(C)o1 (stereo not drawn) | i | u | -20% | 18µM* | -1% | 23µM*
CSc1cccc(NC(=O)N2CCCC(CNS(=O)(=O)Cc3ccccc3)C2)c1 (stereo not drawn) | i | u | -1% | -2% | -2% | -1%
Nc1nc(CN2CCCCC2)cs1 | i | i | 14% | -4% | 21% | -2%
COc1ccc(-c2noc(N3CCN(c4ccc(C)cc4)C(C)C3)n2)cc1OC (stereo not drawn) | i | u | x | 16µM* | x | u
CCN(c1cccc(C)c1)c1ncnc2nc[nH]c12 | i | i | 7% | -30% | 2% | -28%
CCCCOC(=O)c1c(N)n(-c2ccc(OC)cc2OC)c2nc3ccccc3nc12 | i | i | x | 16µM* | x | 12µM*
COc1ccc(N2CCN(C(=O)CCc3c(C)nc4cc(-c5ccc(Cl)cc5)nn4c3C)CC2)cc1 | i | i | x | -29% | x | 2%
Cc1ccc(OCCSc2nc(-c3ccccc3C)nc3cc(=O)[nH]n23)cc1Cl | i | i | x | 16µM* | x | 16µM*
COc1ccc(-c2ccc(C(=O)Nc3ccc4c(c3)OCO4)c3occc23)c(C)c1 | i | i | -24% | u | -13% | u
COc1cccc(NC(=O)COC(=O)c2c3c(nc4ccccc24)CCC(C)C3)c1 (stereo not drawn) | u | 2.9µM* | u | 9.2µM* | -5%[9.24 µM] | 8.2µM*
COc1cc(N)ccc1NC(=O)c1cc2ccccc2o1 | i | i | 2% | -4% | 12% | -6%
CN(C)Cc1nc2ccccc2c(=O)n1Cc1nc(-c2cccc([N+](=O)[O-])c2)cs1 | i | u | u | 6.5µM* | -28% | 18µM*
O=C(CSc1nnc(CNC(=O)c2c(F)cccc2Cl)o1)Nc1ccccc1F | i | i | x | -11% | x | 20%
Cc1ccc(NC(=O)NCCN2CCN(c3ccccc3)CC2)cc1Cl | i | i | u | u | -25% | u
